Screening results deposited in PubChem by The Scripps Research Institute Molecular Screening Center.
PME-1 inh – blocks human protein phosphatase methylesterase 1; Q9Y570; recombinant PME-1, FP-Rh probe fluorescence polarization; inhibition, % at 5.9 µM; hit rate 0.53% among 320,000; AID 2130;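 active means inhibition above the campaign mean of all compounds plus 3 SD, cut at about 26% in these data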;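 further: competitive labeling of PME-1 active site by serine hydrolase directed probe; 0% = PME-1 with DMSO and 100% = wells lacking PME-1 enzyme; inhibitors block probe labeling so polarization falls and inhibition rises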
PAFAH1B2 FP inh – PAFAH1B2 (human) inhibition | hit rate 1.2% among 340,000 | inhibition, % at 3.39 µM | P68402 | recombinant PAFAH1B2, FP-rhodamine activity probe, fluorescence polarization;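 active means inhibition above the mean of all tested compounds plus 3 SD, cut at about 24% in these data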;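 further: 0% = enzyme with DMSO and 100% = wells lacking PAFAH1B2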
PAFAH2 inh – PAFAH2 (human) inhibition. recombinant PAFAH2, FP-rhodamine activity probe, fluorescence polarization. inhibition, % at 3.39 µM. hit rate 0.99% among 340,000;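 active means inhibition above the mean over all tested compounds plus 3 SD, cut at about 30% in these data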;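 further: inhibitors block probe labeling of enzyme so polarization drops; 0% = enzyme with DMSO and 100% = wells lacking PAFAH2 protein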
pPAFAH inh – pPAFAH (human) enzyme inhibition; recombinant pPAFAH, FP-rhodamine probe fluorescence polarization; hit rate 1.5% among 330,000; inhibition, % at 3.39 µM;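 active means inhibition above the mean inhibition across the screen plus 3 SD, cut at about 25% in these data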;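 further: inhibitors block binding of the rhodamine activity-based probe so polarization drops; 0% = enzyme with DMSO and 100% = wells lacking pPAFAH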
Target sequence (Q13093 whole entry, looked up): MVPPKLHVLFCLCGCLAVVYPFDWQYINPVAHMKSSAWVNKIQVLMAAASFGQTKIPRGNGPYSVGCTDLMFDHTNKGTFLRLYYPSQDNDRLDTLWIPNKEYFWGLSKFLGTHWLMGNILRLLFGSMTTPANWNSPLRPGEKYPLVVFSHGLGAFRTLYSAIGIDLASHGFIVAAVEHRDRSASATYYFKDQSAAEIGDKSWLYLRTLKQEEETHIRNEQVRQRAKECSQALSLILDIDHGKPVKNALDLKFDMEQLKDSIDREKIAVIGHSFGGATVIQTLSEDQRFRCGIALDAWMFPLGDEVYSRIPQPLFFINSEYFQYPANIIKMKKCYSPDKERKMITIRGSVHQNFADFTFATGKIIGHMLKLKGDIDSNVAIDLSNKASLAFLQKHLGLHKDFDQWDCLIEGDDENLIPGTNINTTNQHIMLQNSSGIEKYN
Fam108B counter – counter-screen for RBBP9 inhibitors: inhibitors of mouse Fam108B; recombinant Fam108B, FP-Rh probe fluorescence polarization; hit rate 0.33% among 300,000; AID 1947; inhibition, % at 9.51 µM;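 active means inhibition above the screen mean inhibition plus 3 SD, computed separately per campaign, cut at about 18% in these data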;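 further: inhibitors lower polarization as less probe binds the enzyme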
PAFAH1B3 inh – blocks human PAF acetylhydrolase 1B catalytic subunit 3; hit rate 0.28% among 340,000; AID 492972; inhibition, % at 3.39 µM; recombinant PAFAH1B3, FP-rhodamine probe, fluorescence polarization;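 active means inhibition above the screen-wide average of all tested compounds plus 3 SD, cut at about 25% in these data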;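 further: 0% = enzyme with DMSO only and 100% = wells lacking PAFAH1B3 protein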
Target sequence (Q15102 whole entry, looked up): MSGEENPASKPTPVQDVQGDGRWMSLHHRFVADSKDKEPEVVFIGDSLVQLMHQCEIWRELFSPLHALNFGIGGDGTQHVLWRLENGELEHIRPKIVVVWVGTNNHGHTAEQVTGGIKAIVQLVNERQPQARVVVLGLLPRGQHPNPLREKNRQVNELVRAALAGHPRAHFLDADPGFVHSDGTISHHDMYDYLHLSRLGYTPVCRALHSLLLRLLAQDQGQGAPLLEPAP
Fam108b inh conf – confirmation of mouse Fam108b serine hydrolase inhibitors | shares compounds with Fam108B counter | recombinant Fam108b, FP-Rh probe fluorescence polarization | inhibition, % at 9.51 µM | hit rate 44% among 930;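 active means inhibition above a limit from the primary screen, the mean over all compounds plus 3 SD, cut at about 19% in these data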;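 further: 0% = median of active Fam108b wells and 100% = catalytically dead S170A mutant; inhibitors free the probe so polarization falls as inhibition rises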
Fam108b inh – mouse ABHD17B inhibition; shares compounds with Fam108B counter; recombinant Fam108b, gel-based ABPP, fluorophosphonate probe; inhibition, % at 20 µM; hit rate 44% among 260; in the data active means inhibition above about 40%
Active calls of the source: *. Only some compounds are listed: those with a hit (about 2.9% of all), similar ones and a draw of the others.

Results for CC(C)CN(Cc1cc(=O)oc2cc(-c3ccccc3)c(O)cc12)CC(C)C ?
PME-1 inh: -2; PAFAH1B2 FP inh: 1; PAFAH2 inh: -9; pPAFAH inh: -6; Fam108B counter: 42*; PAFAH1B3 inh: -2; Fam108b inh conf: 19*

How did O=C(Nc1ccc2[nH]c(=S)sc2c1)Nc1ccccc1F do in these assays?
PME-1 inh: 78*; PAFAH1B2 FP inh: 7; PAFAH2 inh: 18; pPAFAH inh: 14; Fam108B counter: 26*; PAFAH1B3 inh: 18; Fam108b inh conf: 49*; Fam108b inh: 90*

Results for COc1ccc(C(=O)N/N=C(\C)c2ccc3c(c2)C2C=CCC2C(c2ccccc2)N3)cc1 (stereo unspecified) ?
PME-1 inh: 17; PAFAH1B2 FP inh: -3; PAFAH2 inh: 8; pPAFAH inh: 10; Fam108B counter: 20*; PAFAH1B3 inh: 1; Fam108b inh conf: -3

Results for N#CC1=C(N)SC(N)=C(C#N)C1c1ccoc1 ?
PME-1 inh: -7; pPAFAH inh: 68*; Fam108B counter: 26*; Fam108b inh conf: -25

Results for c1ccc(C2Nc3cccc4cccc(c34)N2)cc1 ?
PME-1 inh: 3; PAFAH1B2 FP inh: 5; PAFAH2 inh: 8; pPAFAH inh: 8; Fam108B counter: 13; PAFAH1B3 inh: 11

Results for COc1ccc(NS(=O)(=O)c2ccc(N3CCOCC3)c(NC(=O)c3cccc(F)c3)c2)cc1 ?
PME-1 inh: -7; PAFAH1B2 FP inh: -5; PAFAH2 inh: 7; pPAFAH inh: 33*; Fam108B counter: -1; PAFAH1B3 inh: 5

How did Cc1[nH]n(C(N)=S)c(=O)c1N=Nc1ccccc1C(F)(F)F do in these assays?
PME-1 inh: 2; PAFAH1B2 FP inh: 4; PAFAH2 inh: 14; pPAFAH inh: 13; Fam108B counter: 24*; PAFAH1B3 inh: 5; Fam108b inh conf: 27*

What do the screens show for `Nc1nc(-c2ccc([N+](=O)[O-])cc2)c(C(=O)Nc2ccc(Cl)cc2)s1`?
PME-1 inh: 2; PAFAH1B2 FP inh: 2; PAFAH2 inh: 1; pPAFAH inh: 5; Fam108B counter: -6; PAFAH1B3 inh: 7

What do the screens show for `C/C(=N\OCc1nc2ccccc2c(=O)n1/N=C/c1cc([N+](=O)[O-])ccc1O)c1ccccc1`?
PME-1 inh: 0; PAFAH1B2 FP inh: 0; PAFAH2 inh: 25; pPAFAH inh: 62*; Fam108B counter: 19*; PAFAH1B3 inh: 18; Fam108b inh conf: -10

How did Cn1nc(-c2ccc(Cl)cc2)nc2c(=O)n(C)c(=O)nc1-2 do in these assays?
PME-1 inh: 37*; pPAFAH inh: 5; Fam108B counter: 71*; Fam108b inh conf: 73*

Results for COc1ccccc1C(=O)NC(=O)COC(=O)C1CC2CCCC(C1)C2=O (stereo unspecified) ?
PAFAH1B2 FP inh: 2; PAFAH2 inh: 9; PAFAH1B3 inh: 6

Results for COc1ccc(/C=C2\SC(=S)N(CC(=O)OCC(=O)Nc3cc(Cl)cc(Cl)c3)C2=O)cc1 ?
PME-1 inh: 2; PAFAH1B2 FP inh: 15; PAFAH2 inh: -9; pPAFAH inh: 4; Fam108B counter: 27*; PAFAH1B3 inh: 18; Fam108b inh conf: 78*; Fam108b inh: 85*

What do the screens show for `COc1ccc(/C=C2\SC(=O)N(CC(=O)Nc3ccccc3O)C2=O)cc1OC`?
PAFAH1B2 FP inh: 2; PAFAH2 inh: -8; PAFAH1B3 inh: 1

What do the screens show for `CCOC(=O)c1sc(NC(=O)c2cccc(S(=O)(=O)N3c4ccccc4CC3C)c2)cc1C` (stereo unspecified)?
PME-1 inh: 33*; PAFAH1B2 FP inh: -4; PAFAH2 inh: -44; pPAFAH inh: -14; Fam108B counter: 43*; PAFAH1B3 inh: -18; Fam108b inh conf: 21*

Results for Cc1ccccc1CN1CCN(C(=O)c2ccc(F)cc2)CC1 ?
PAFAH1B2 FP inh: 1; PAFAH2 inh: 2; PAFAH1B3 inh: 7

How did Cc1csc(NC(C)c2nc3cc(Cl)c(N4CCCCC4)cc3n2CCOCCO)n1 (stereo unspecified) do in these assays?
PME-1 inh: 12; PAFAH1B2 FP inh: 0; PAFAH2 inh: -3; pPAFAH inh: 12; Fam108B counter: 5; PAFAH1B3 inh: -1

How did N#Cc1ccccc1COC(=O)c1ccc(Br)o1 do in these assays?
PME-1 inh: -3; PAFAH1B2 FP inh: -3; PAFAH2 inh: 5; pPAFAH inh: 4; Fam108B counter: 0; PAFAH1B3 inh: 3

What do the screens show for `CCOc1ccc(OCCC(=O)OCC(=O)NC2CC2)cc1`?
PME-1 inh: -1; PAFAH1B2 FP inh: 2; PAFAH2 inh: -1; pPAFAH inh: 11; Fam108B counter: -1; PAFAH1B3 inh: 6

Results for COc1ccc(C(=O)NC2CCCc3c2cnn3-c2ccccc2F)o1 (stereo unspecified) ?
PME-1 inh: 11; PAFAH1B2 FP inh: -2; PAFAH2 inh: -4; pPAFAH inh: 2; Fam108B counter: -5; PAFAH1B3 inh: 14

Results for CN(C)C(=O)CCc1ccc2c3c([nH]c2c1)[C@]1(C)[C@@H](C(=O)N2CCOCC2)C[C@H](CC(=O)NCc2cccc(C(F)(F)F)c2)C(=O)N1CC3 ?
PAFAH1B2 FP inh: 5; PAFAH2 inh: 0; pPAFAH inh: 9; PAFAH1B3 inh: 10

Results for CC1(OC(=O)CCc2ccccc2)C(=O)C=C2C=C(c3ccc(C#N)cc3)N(c3ccccc3)C=C2C1=O (stereo unspecified) ?
PME-1 inh: -4; PAFAH1B2 FP inh: 1; PAFAH2 inh: 2; pPAFAH inh: 12; Fam108B counter: 3; PAFAH1B3 inh: 11

How did NC(=O)c1ccc[n+](CC(=O)OCCC23CC4CC(CC(C4)C2)C3)c1 do in these assays?
PME-1 inh: -3; PAFAH1B2 FP inh: 26*; PAFAH2 inh: 0; pPAFAH inh: -3; Fam108B counter: -4; PAFAH1B3 inh: 0

What do the screens show for `Cc1cc([N+](=O)[O-])cc(/C=N/n2c(C)nc3ccccc3c2=O)c1O`?
PME-1 inh: -6; PAFAH1B2 FP inh: 2; PAFAH2 inh: 11; pPAFAH inh: 11; Fam108B counter: -2; PAFAH1B3 inh: 13

How did O=C(NN1C(=O)/C(=C/c2ccc(O)c([N+](=O)[O-])c2)SC1=S)c1ccccc1Cl do in these assays?
PME-1 inh: -8; PAFAH1B2 FP inh: 6; PAFAH2 inh: 18; pPAFAH inh: 22; Fam108B counter: 25*; PAFAH1B3 inh: 22; Fam108b inh conf: 20*

Results for Cc1ccc(OCc2cc(C(=O)N3CCC(C(O)C(C)C)CC3)no2)cc1C (stereo unspecified) ?
PME-1 inh: -4; PAFAH1B2 FP inh: 1; PAFAH2 inh: 5; pPAFAH inh: 6; Fam108B counter: -1; PAFAH1B3 inh: 6
